Source: PubChem (SRMLSC)
Most compounds without a hit are left out; they make up all but 6.8% or so of the library.
A340 absorber = compounds absorbing at 340 nm | fold change at 10 µM | 65,000 tested, under 10 active | compound absorbance at 340 nm, fold over control;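 active = at 10 µM dose, initial 340 nm absorbance at least 2 fold that of control wells; inactive = change under 2 fold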;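 note: initial absorbance extrapolated from kinetic A340 decline of NADH oxidation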
MK inhibit = S. pneumoniae mevalonate kinase inhibition; purified MK, PK/LDH-coupled NADH absorbance 340 nm; inhibition, % at 10 µM; hit rate 0.48% among 65,000; AID 555;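 active = ranked among the strongest by inhibition in the single 10 µM screen, a fixed top-ranked set picked for dose follow-up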
Spn DPM-DC inh = S. pneumoniae DPM-DC inhibition. AID 556. hit rate 0.49% among 65,000. purified DPM-DC, PK/LDH coupled NADH fluorescence. calls only at 10 µM;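 active = the 320 compounds with the highest percent inhibition in the single-dose primary screen, excluding strongly autofluorescent ones, cut at about 32% in these data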;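 note: kinetic rate of NADH fluorescence loss reporting ADP formed by the decarboxylase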
Spn PMK inh = S. pneumoniae PMK inhibition; inhibition, % at 10 µM; purified PMK, PK/LDH-coupled NADH absorbance 340 nm; hit rate 0.49% among 65,000;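 active = top-ranked compounds by inhibition in the single 10 µM screen, taking a fixed number of the strongest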
NADH enzymes = blocks coupling enzymes of NAD/NADH assays; coupled PK/LDH NADH assays, four targets; IC50, µM (series often up to 10 µM); hit rate 0.02% among 65,000; AID 774;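 active = single-dose screening hits from any of four coupled enzyme assays that gave an IC50 when retested across doses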;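 note: the DPM-DC format reads NADH fluorescence rather than 340 nm absorbance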
Autofluor 339 = intrinsic fluorescence of library compounds, ex339/em460 – biochemical, MLSMR library, data from DPM-DC assay, artefact control, profiling panel | compound autofluorescence, ex339/em460 nm, NADH buffer; active compounds read high; 1 = no-compound wells, NADH background | fluorescence fold increase at 10 µM | hit rate 5.5% among 65,000;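 active = at 10 µM, mean starting fluorescence two-fold or more over control wells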;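 note: signal is the first read of a kinetic run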
Hits are given with their value; i = inactive; nt = no result shown; + = active, no number.

SMILES	A340 absorber	MK inhibit	Spn DPM-DC inh	Spn PMK inh	NADH enzymes	Autofluor 339
Cc1nc2cc(-c3cccc(F)c3)nn2c(N2CCOCC2)c1C	i	i	i	i	i	i
Cc1c2c(nc3c(C(=O)NC4CCCC4)cnn13)CCCC2	i	i	nt	i	i	4.9
COc1cc(C(=O)Nc2ccc3c(c2)OCCO3)c(-n2cnnn2)cc1OC	i	i	i	i	i	i
CCCCOC(=O)CSC1=C(C#N)C(c2ccccc2OC)C(C#N)C(=O)N1 (stereo not drawn)	i	78.0	i	i	i	i
CCOC(=O)CSc1nc2cc(OCC)ccc2cc1C#N	i	i	i	i	i	2.6
CCOc1ccc(C)cc1S(=O)(=O)n1ccc(C)n1	i	i	i	i	i	i
COc1ccc2[nH]c(=O)c(CN(CCc3ccccc3)Cc3nnnn3CC3CCCO3)cc2c1 (stereo not drawn)	i	i	i	i	i	2.5
CCNc1cc2n(c(=O)n1)CCc1cc(OC)c(OC)cc1-2	i	i	i	i	i	2.7
CC1(C)Cc2c(C#N)c(N3CCN(C(=O)c4ccccc4)CC3)nc(-c3ccco3)c2CS1	i	i	i	i	i	i
Cc1cc(N2CCCN(C)CC2)nc2cc(Cl)ccc12	i	i	i	i	i	i
Cc1ccccc1-c1nc(CN2CCC(C(=O)NCCCN3CC(C)CC(C)C3)CC2)c(C)o1 (stereo not drawn)	i	i	i	i	i	i
Cc1ccc(C)c(N2CCN(c3cc(C)nc4nnnn34)CC2)c1	i	i	i	i	i	i
O=C1CCCc2sccc2N1	i	i	i	i	i	i
Oc1oc(-c2ccco2)nc1C=Nc1cccc(Cl)c1	i	i	i	i	i	i
Cc1cc(C)n2c(Br)c(CSc3nc4ccccc4o3)nc2n1	i	i	i	i	i	2.6
CCN1CCCC1CNc1ncnc2c1[nH]c1ccc(Cl)cc12 (stereo not drawn)	i	i	i	i	i	i
CCOC(=O)NC(Nc1ccc(S(N)(=O)=O)cc1)(C(=O)OCC)C(F)(F)F (stereo not drawn)	i	i	i	i	i	i
Cc1noc(C)c1COc1ccc(C(=O)NCc2ccccn2)cc1	i	i	i	i	i	i
CCOC(=O)c1[nH]c2ccc(OC)cc2c1NS(=O)(=O)c1ccc(OC)cc1OC	i	i	i	i	i	i
COc1ccc2c(c1)CCc1c(C(=O)Nc3ccc(OC)c(OC)c3)noc1-2	i	i	i	i	i	2.2
COC(=O)c1c(NC(=O)c2ccoc2C)sc2c1CCC2	i	i	+	i	i	2.44
CCOC(=O)c1ccc2[nH]c(C)c(CCC(C)=O)c(=O)c2c1	i	i	nt	i	i	2.1
CCOc1ccc2[nH]c(=O)c(C(c3nnnn3Cc3ccco3)N3CCCC(C)C3)cc2c1 (stereo not drawn)	i	i	i	i	i	2.2
CC1(C)Cc2c(C#N)c(N3CCCC3)nc(-c3ccco3)c2CO1	i	i	nt	i	i	2.2
COc1ccc(-c2cc(C(F)(F)F)n3nc(C(=O)Nc4cc(C)on4)cc3n2)cc1OC	i	i	nt	i	i	3.8
SMILES	A340 absorber	MK inhibit	Spn DPM-DC inh	Spn PMK inh	NADH enzymes	Autofluor 339
COc1ccc(-c2nc(C#N)c(N3CCCCCC3)o2)cc1OC	i	i	nt	i	i	3.85
CCOC(=O)C1CCCN(C(=O)c2cnn3c(C(F)(F)F)cc(-c4ccccc4)nc23)C1 (stereo not drawn)	i	i	i	i	i	i
Cc1nc2ncnn2c(N2CCN(c3cccc(C(F)(F)F)c3)CC2)c1C	i	i	i	i	i	i
Cc1ccc(-n2ncc3c(N4CCC5(CC4)OCCO5)ncnc32)c(C)c1	i	i	i	i	i	i
COc1cc2c(cc1NC(=O)CSc1nnnn1-c1ccccc1)oc1ccccc12	i	i	i	i	i	2.2
CCOC(=O)c1c(CN2CCCCC2)n(C)c2ccc(OC)c(S(=O)(=O)c3ccccc3)c12	i	i	i	i	i	i
C=CCNS(=O)(=O)c1ccc2nsnc2c1	i	i	i	i	i	i
CCN(C)c1ccc(/C=N\n2nnnc2N)cc1	i	i	i	i	i	2.5
Cc1cc(C)c2cc(CN(CCO)C(c3nnnn3Cc3ccc(F)cc3)C(C)C)c(=O)[nH]c2c1 (stereo not drawn)	i	i	i	i	i	i
COc1ccccc1-n1c(SCC(=O)Nc2ccccc2C)nc(O)cc1=O	i	i	i	i	i	i
O=C(O)CCc1ccc(-c2ccccc2)n1CC1CCCO1 (stereo not drawn)	i	i	nt	i	i	4
Cc1cc(C)c2c(=O)n(CC(=O)NCCCN3CCN(c4ccccc4F)CC3)sc2n1	i	i	+	i	i	i
COC(=O)COc1ccc2c(=O)c(Oc3ccccc3)c(C)oc2c1	i	i	i	i	i	i
COc1ccc(CNC(=O)C(OC(C)=O)c2ccccn2)cc1 (stereo not drawn)	i	i	i	i	i	i
CCOC(=O)N1CCN(C(=O)C2CCCN(S(=O)(=O)c3cccnc3)C2)CC1 (stereo not drawn)	i	i	i	i	i	i
CCOC(=O)c1c(CC(C)C)csc1NC=O	i	i	+	i	i	i
O=C(c1noc2c1CCCC2)N1CCCCC1	i	i	+	i	i	i
COC(=O)c1c(NC(=O)c2nc3ncccn3n2)sc(C(=O)N(C)C)c1C	i	i	i	i	i	i
COc1ccc(NC(=O)CSc2nc(-c3ccncc3)nn2CC(=O)N2CCCC2)cc1	i	i	i	i	i	i
CSc1ccc(/C=N/n2nnnc2N)cc1	i	i	nt	i	i	5.02
CCOC(=O)C(C)c1nc2ccccc2[nH]c1=O (stereo not drawn)	i	i	i	i	i	i
COC(=O)C1=C(C)NC2=C(C(=O)CCC2)C1c1cccc(C)n1 (stereo not drawn)	i	i	nt	i	i	3.95
CCCCCNC(=O)c1c(N)n(/N=C/c2ccco2)c2nc3ccccc3nc12	i	i	i	i	i	i
O=[n+]1cc(-c2cc3ccccc3o2)n([O-])c2c1CCCC2	i	i	i	i	i	2.9
O=C(COc1ccc(-n2cnnn2)cc1)NCCc1ccc(F)cc1	i	i	i	i	i	i
SMILES	A340 absorber	MK inhibit	Spn DPM-DC inh	Spn PMK inh	NADH enzymes	Autofluor 339
Cc1ccc(NC(=O)C(C)N2C(=O)c3ccccc3C2=O)cc1 (stereo not drawn)	i	i	i	i	i	i
COc1ccccc1NC(=O)c1nc[nH]c1C(=O)Nc1ccccc1OC	i	i	i	i	i	2.33
CC(=O)c1cc2c(cc1NC(=O)CSc1nnc(C)s1)OCO2	i	i	i	i	i	2
COc1cc2c(C(=O)NCc3ccccn3)cn(C)c(=O)c2cc1OC	i	i	i	i	i	i
Cc1cc2n(n1)C(c1ccccc1)Nc1ccccc1-2 (stereo not drawn)	i	i	i	i	i	2.01
Cc1cc2n(n1)C(c1ccc(O)cc1)Nc1ccccc1-2 (stereo not drawn)	i	i	i	i	i	2.92
COC(=O)C1=C(C)N(C)C(C)=C(C(=O)OC)C1c1ccc(C(=O)OC)cc1	i	i	i	i	i	i
CCCCn1c(NC(=O)c2ccccc2)c(C#N)c2nc3ccccc3nc21	i	i	nt	i	i	3.8
